# Inconclusive results are not listed. Where a call stands in place of a potency, no number is given. A number with no mark means an inactive call. The source made the active and inactive calls. Unless noted, calls follow the shape of the dose curve; as a rule, active = well fitted curve in the direction sought with a large enough effect; inconclusive = small, poorly fitted or top-dose-only effect, or another doubt; inactive = no such curve, though single readings can be large; an effect the other way counts as inactive or inconclusive.
# Legend:
# [1] = qHTS for Inhibitors of Plasmodium falciparum (DD2) proliferation (AID 504314);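 also: parasite DNA measured by SYBR Green fluorescence after red cell lysis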
# Procedure, shortened: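 Erythrocytes infected with P. falciparum Dd2 (0.3% parasitemia, 2.5% hematocrit) exposed to compound 72 h at 37C, 5% CO2. Parasite DNA quantified by SYBR Green fluorescence after saponin/Triton lysis overnight; normalized to 0.29 uM artemisinin and DMSO.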
# [2] = qHTS for Inhibitors of Plasmodium falciparum (GB4) proliferation (AID 504315); also: nearly all actives have a fitted effect of over 50% in size
# Procedure, shortened: (§1)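 Erythrocytes infected with P. falciparum line (0.3% parasitemia, 2.5% hematocrit final) incubated with compounds 72 h at 37 °C, 5% CO2; SYBR Green lysis buffer added, fluorescence read next day. Normalized to 0.29 uM artemisinin and DMSO.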
# [3] = qHTS for Inhibitors of Plasmodium falciparum (7G8) proliferation (AID 504316); also: series mostly up to about 6.7 µM; nearly all actives have a fitted effect of over 65% in size
# Procedure, shortened: as §1
# [4] = qHTS for Inhibitors of Plasmodium falciparum (HB3) proliferation (AID 504318); also: nearly all actives have a fitted effect of over 60% in size
# Procedure, shortened: as §1
# [5] = qHTS for Inhibitors of Plasmodium falciparum (CP250) proliferation (AID 504320)
# Procedure, shortened: as §1
# [6] = target: Atrial natriuretic peptide receptor 1 (Homo sapiens) (UniProt P16066); assay: Natriuretic polypeptide receptor (hNpr1) antagonism - Pilot CMLD screen (AID 1347052; calls by dose curve;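 also: cGMP level read as GloSensor luciferase luminescence after agonist stimulation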; also: potency is read from the fitted curve at half-maximal effect)
# Chain of Atrial natriuretic peptide receptor 1 (Homo sapiens) (P16066 whole entry, looked up): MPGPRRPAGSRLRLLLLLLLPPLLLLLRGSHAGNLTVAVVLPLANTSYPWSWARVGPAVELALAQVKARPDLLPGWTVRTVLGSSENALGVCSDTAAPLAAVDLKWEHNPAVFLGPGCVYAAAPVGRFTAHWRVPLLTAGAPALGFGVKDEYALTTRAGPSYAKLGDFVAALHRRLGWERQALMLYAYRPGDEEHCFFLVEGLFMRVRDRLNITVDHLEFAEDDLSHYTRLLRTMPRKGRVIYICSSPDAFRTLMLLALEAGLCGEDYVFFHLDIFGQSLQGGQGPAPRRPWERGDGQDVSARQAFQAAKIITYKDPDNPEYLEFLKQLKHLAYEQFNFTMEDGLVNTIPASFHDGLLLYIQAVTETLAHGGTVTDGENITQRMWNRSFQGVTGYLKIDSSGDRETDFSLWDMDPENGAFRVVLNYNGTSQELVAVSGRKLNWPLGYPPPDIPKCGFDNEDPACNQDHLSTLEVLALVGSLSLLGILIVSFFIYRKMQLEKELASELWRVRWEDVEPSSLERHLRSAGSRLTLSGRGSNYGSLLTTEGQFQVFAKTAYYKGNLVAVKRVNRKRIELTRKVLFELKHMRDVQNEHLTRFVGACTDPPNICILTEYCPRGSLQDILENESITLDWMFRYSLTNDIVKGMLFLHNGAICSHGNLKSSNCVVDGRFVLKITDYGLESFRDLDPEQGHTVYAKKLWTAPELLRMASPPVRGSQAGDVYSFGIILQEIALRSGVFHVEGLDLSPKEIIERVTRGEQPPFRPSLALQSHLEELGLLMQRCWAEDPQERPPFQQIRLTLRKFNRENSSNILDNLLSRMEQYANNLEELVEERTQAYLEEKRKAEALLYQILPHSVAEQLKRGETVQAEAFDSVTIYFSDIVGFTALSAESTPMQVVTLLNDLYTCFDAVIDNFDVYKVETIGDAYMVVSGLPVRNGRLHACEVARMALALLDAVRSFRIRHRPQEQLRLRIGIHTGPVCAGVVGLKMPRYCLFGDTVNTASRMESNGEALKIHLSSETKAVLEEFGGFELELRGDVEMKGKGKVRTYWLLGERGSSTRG
Structure (SMILES),Potency [1],Potency [2],Potency [3],Potency [4],Potency [5],Potency [6],"activity, negative = inhibition [1]"
COC(=O)CCCC1=CC2=C(c3ccccc3)C(=O)C(C)(OC(=O)C3CCCC3)C(=O)C2=CN1CCN1CCOCC1 (configuration not stated),inactive,inactive,inactive,inactive,inactive,inactive,
COC(=O)C1=C(C(=O)OC)[C@@H]2Nc3ccccc3[C@@]23C[C@@H](C(=O)OC)N(C(=O)Nc2ccc(C(F)(F)F)cc2)C3=N1,inactive,inactive,inactive,inactive,inactive,inactive,
COc1ccc2c(c1)CO[C@H]([C@H](O)COC(C)=O)[C@H]2C=Cc1ccccc1,inactive,inactive,inactive,inactive,inactive,inactive,
CC1(OC(=O)C2CCCC2)C(=O)C=C2C=C(C3CC3)OC=C2C1=O (configuration not stated),inactive,inactive,inactive,inactive,inactive,inactive,
C=CC[C@](C)(Nc1ccc(OC)cc1)C(=O)OCC,inactive,inactive,inactive,inactive,inactive,inactive,
COC(=O)CCC(=O)OC1(C)C(=O)C=C2C=C(C3CC3)N(Cc3ccc4c(c3)OCO4)C=C2C1=O (configuration not stated),,inactive,inactive,inactive,inactive,inactive,-0.0348% [at 1.12 µM]
CC(C)=CCn1cnc2c1C(NOCc1ccccc1)=NCN2,inactive,inactive,inactive,inactive,inactive,inactive,
C#CCN1C(=O)CC[C@@]23C1=NC(C(=O)OC)=C(C(=O)OC)[C@@H]2N(C)c1ccccc13,inactive,inactive,inactive,inactive,inactive,inactive,
CCN1C(=NCc2ccccc2)N[C@@H](CCc2ccccc2)[C@H](C(=O)OC)[C@H]1C,inactive,inactive,inactive,inactive,inactive,inactive,
COC(=O)C1=C(C(=O)OC)[C@@H]2N(C)c3ccc(OC)cc3[C@@]23C[C@@H](C(=O)OC)N(C(=O)c2cc(C)oc2C)C3=N1,inactive,inactive,inactive,inactive,inactive,inactive,
COC(=O)CC=C[C@@H](C)[C@@H](C=NOC[C@@H](C)[C@H](OCc1ccccc1)C(C)C)NS(=O)(=O)c1ccc(C)cc1,inactive,inactive,inactive,inactive,inactive,inactive,
C[C@@H]1NC(=O)[C@@H](C)COC(=O)[C@H](C)NC(=O)[C@@H](C)COC1=O,inactive,inactive,inactive,inactive,inactive,inactive,
COC(=O)C(C(C)=O)C1c2ccccc2C=C(C)N1C(=O)OC (configuration not stated),,inactive,inactive,inactive,inactive,inactive,-3.36% [at 1.12 µM]
O=C1OCCC=C1C(O)CCc1ccccc1 (configuration not stated),inactive,inactive,inactive,inactive,inactive,inactive,
CC(=O)OC[C@H]1O[C@H](CC=NOCC[C@@H]2C=C[C@@H](OC(C)=O)[C@@H](COC(C)=O)O2)C=C[C@@H]1OC(C)=O,inactive,inactive,inactive,inactive,inactive,inactive,
COC(=O)CCCC1=CC2=CC(=O)C(C)(OC(=O)c3cccs3)C(=O)C2=CN1CCc1ccccn1 (configuration not stated),inactive,inactive,inactive,inactive,inactive,inactive,
COC(=O)[C@@H](O)CC[C@@H](C)Cc1c(OC)c(OC)c(C)c(OC)c1OC,inactive,inactive,inactive,inactive,inactive,inactive,
C(=Cc1nc(-c2ccccc2)oc1Nc1ccc2ccccc2c1)c1ccccc1,inactive,inactive,inactive,inactive,inactive,inactive,
COC(=O)C1=C(C(=O)OC)[C@@H]2N(Cc3ccccc3)c3ccccc3[C@@]23C[C@@H](C(=O)OC)N(C(=O)Nc2ccccc2F)C3=N1,inactive,inactive,inactive,inactive,inactive,3.35 µM (active),
CC1(OC(=O)C2CCCC2)C(=O)C=C2C=C3CCCN3C=C2C1=O (configuration not stated),,inactive,inactive,inactive,inactive,inactive,0.418% [at 1.12 µM]
c1ccc(CCc2nc(-c3ccccc3)oc2Nc2ccc3ccccc3c2)cc1,inactive,inactive,inactive,inactive,inactive,inactive,
C[C@H]1[C@@H]2O[C@H]2CCO[C@H]1c1cccc(Br)c1,inactive,inactive,inactive,inactive,inactive,inactive,
COC(=O)N1C2CC3(C)C=C(C)OC1(C)C3c1ccccc12 (configuration not stated),inactive,inactive,inactive,inactive,inactive,inactive,
COC(=O)C1=C(C(=O)OC)[C@@H]2N(C)c3ccccc3[C@@]23C[C@@H](C(=O)OC)N(C(=O)c2ccc(Br)cc2)C3=N1,inactive,inactive,inactive,inactive,inactive,inactive,
CC(=O)C1=C(C)N(Cc2ccccc2)C(=O)NC1c1cccc(C(F)(F)F)c1 (configuration not stated),inactive,inactive,inactive,inactive,inactive,inactive,
CCCCC1=CC2=C(c3ccco3)C(=O)C(C)(OC(=O)c3ccc(OC)cc3)C(=O)C2=CN1CCCN(CC)CC (configuration not stated),inactive,inactive,inactive,inactive,inactive,inactive,

Structure (SMILES),Potency [1],Potency [2],Potency [3],Potency [4],Potency [5],Potency [6],"activity, negative = inhibition [1]"
CCCCn1c(C)cc2c(c1=O)[C@H]1O[C@](c3ccsc3)(Cc3cc(OC)c(OC)cc31)O2,inactive,inactive,inactive,inactive,inactive,inactive,
COC(=O)C1=C(C)N(CCC(C)O)C(=O)N(C(C)=O)C1c1ccccc1 (configuration not stated),inactive,inactive,inactive,inactive,inactive,inactive,
COC(=O)c1ccccc1C[C@]1(C(=O)OC)C=C[C@H](C)[C@@H](c2ccccc2)N1C(=O)C(F)(F)F,inactive,inactive,inactive,inactive,inactive,inactive,
CC1=C[C@@H](C)OC2(C1)C(=O)N(CC1CC1)c1cccc(Br)c12 (some centres not stated),inactive,inactive,inactive,inactive,inactive,inactive,
O=C1[C@H]2[C@@H]3[C@@H](O)[C@H](O)CC(=NOCc4ccccc4)[C@@H]3CC[C@H]2C(=O)N1c1ccc(F)cc1F,inactive,inactive,inactive,inactive,inactive,inactive,
CC[C@H](C)[C@@H](NC(=O)O[C@@H]1C(=O)c2ccc(OC)cc2O[C@H]1c1ccc2c(c1)OCO2)C(=O)OC,inactive,inactive,inactive,inactive,inactive,inactive,
C#CCCCON=C1C[C@@H](O)[C@H](O)[C@H]2[C@@H]3C(=O)N(c4cccc(Oc5ccccc5)c4)C(=O)[C@@H]3CC[C@@H]12,inactive,inactive,inactive,inactive,inactive,inactive,
COC(=O)C1=C(C(=O)OC)[C@@H]2Nc3ccccc3[C@@]23C[C@@H](C(=O)OC)N(C(=O)NC(C)(C)C)C3=N1,inactive,inactive,inactive,inactive,inactive,inactive,
Cc1ccc(S(=O)(=O)OCCc2ccccc2)cc1,inactive,inactive,inactive,inactive,inactive,inactive,
OC[C@H]1O[C@H](C#Cc2ccc(F)cc2F)C=C[C@H]1O,inactive,inactive,inactive,inactive,inactive,inactive,
C=CCN1C(=O)[C@@]2(CC(C)=CC[C@@H](C)O2)c2c(Br)cccc21,inactive,inactive,inactive,inactive,inactive,inactive,
C=CCN1C=C2C(=O)C(C)(OC(=O)C3CCCC3)C(=O)C=C2C=C1c1ccsc1 (configuration not stated),inactive,inactive,inactive,inactive,inactive,inactive,
O=C(C=NO)NCCCCNC(=O)C=NO,inactive,inactive,inactive,inactive,inactive,inactive,
CCOC(=O)CCN1C(=O)[C@@H]2[C@H]3[C@H](O)[C@H](O)CC(=NO[C@@H]4O[C@H](COC(C)=O)[C@@H](OC(C)=O)[C@H](OC(C)=O)[C@@H]4OC(C)=O)[C@H]3CC[C@H]2C1=O,inactive,inactive,inactive,inactive,inactive,inactive,
COCCN1C(=O)N(C)C(c2ccccc2)C(C(C)=O)=C1C (configuration not stated),inactive,inactive,inactive,inactive,inactive,inactive,
COC(=O)C(C(C)=O)[C@@H](NC(=O)OC(C)(C)C)c1ccccc1 (some centres not stated),inactive,inactive,inactive,inactive,inactive,inactive,
C#CCCCON=C1C[C@@H](O)[C@H](O)[C@H]2[C@@H]3C(=O)N(C[C@@H]4CCCO4)C(=O)[C@@H]3CC[C@H]12,inactive,inactive,inactive,inactive,inactive,inactive,
COC(=O)C1=C(C(=O)OC)[C@@H]2N(C)c3ccc(OC)cc3[C@@]23C[C@@H](C(=O)OC)N(C(=O)c2cccs2)C3=N1,inactive,inactive,inactive,inactive,inactive,inactive,
C=CCN1C(=O)[C@]2(OCCC=C[C@H]2C)c2c(Br)cccc21,inactive,inactive,inactive,inactive,inactive,inactive,
COC(=O)N[C@@H](c1cccc(F)c1)C(C(C)=O)C(=O)OC (some centres not stated),inactive,inactive,inactive,inactive,inactive,inactive,
C=CCO[C@@H]1C=C[C@@H](c2ccccc2)O[C@@H]1COC,inactive,inactive,inactive,inactive,inactive,inactive,
CCCC[C@]12Cc3cc(C#N)ccc3[C@H](O1)c1c(c3ccccc3oc1=O)O2,inactive,inactive,inactive,inactive,inactive,inactive,
CC(=O)OC[C@H]1O[C@H](C#CC(C)(C)C)C=C[C@H]1OC(C)=O,inactive,inactive,inactive,inactive,inactive,inactive,
CC(C)Nc1oc(-c2ccccc2)nc1-c1ccc(C(F)(F)F)cc1,inactive,inactive,inactive,inactive,inactive,inactive,
CCCCCCCc1cc2ccccc2c2c(C(=O)OCC)c(C(=O)OCC)c(C(=O)OCC)n12,inactive,inactive,inactive,inactive,inactive,inactive,
CCN1C(=O)NC(c2cccc(F)c2)C(C(C)=O)=C1C (configuration not stated),inactive,inactive,inactive,inactive,inactive,inactive,
